The source made the active and inactive calls.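 The calls were made as follows: active = CXCR6 mean IC50 below 15 µM, and neither CCR6 nor CXCR5 mean IC50 under five times that; inactive = the rest.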
The compounds below were run against C-X-C chemokine receptor type 5 (Homo sapiens) (UniProt P32302) (assay: chemokine receptor panel antagonism: CCR6, CXCR5, CXCR6, profiling panel, selectivity assay for CXCR6 antagonist project, cell-based, CHO-K1 PathHunter beta-arrestin, luminescence (AID 651601)). Settings: antagonist mode, mean of runs.
C-X-C chemokine receptor type 5 (Homo sapiens), sequence (P32302 whole entry, looked up): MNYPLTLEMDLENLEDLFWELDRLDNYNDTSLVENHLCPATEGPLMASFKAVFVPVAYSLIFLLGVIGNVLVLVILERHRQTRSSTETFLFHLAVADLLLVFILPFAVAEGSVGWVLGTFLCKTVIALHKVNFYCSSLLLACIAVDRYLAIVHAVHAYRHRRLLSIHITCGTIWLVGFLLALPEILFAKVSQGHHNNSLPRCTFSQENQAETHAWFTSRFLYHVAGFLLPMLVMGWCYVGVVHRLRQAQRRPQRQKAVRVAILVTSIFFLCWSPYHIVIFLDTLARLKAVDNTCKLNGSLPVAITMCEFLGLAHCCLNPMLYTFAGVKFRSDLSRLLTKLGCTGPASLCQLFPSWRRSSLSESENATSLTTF

outcome, inactive:
COc1cccc(C(=O)NC2CC3CCCC(C2)N3CC(=O)Nc2ccccc2C(F)(F)F)c1 (stereo unspecified)
O=C(CN1C2CCCC1CC(NC(=O)c1ccccc1)C2)Nc1ccccc1C(F)(F)F (stereo unspecified)
COc1cccc(C(=O)NC2CC3CCCC(C2)N3CC(=O)Nc2ccc(N(C)C)cc2)c1 (stereo unspecified)
CN(C)c1ccc(NC(=O)CN2C3CCCC2CC(NC(=O)c2ccccc2)C3)cc1 (stereo unspecified)
O=C(CN1C2CCCC1CC(NC(=O)c1ccccc1)C2)Nc1ccccc1 (stereo unspecified)
COc1cc(C(=O)NC2CC3CCCC(C2)N3CC(=O)Nc2ccccc2)cc(OC)c1OC (stereo unspecified)
